{"source": "PubChem BioAssay (NCI)", "note": "Values joined by “and” are separate entries in the source; they are usually repeats but may differ in a detail not shown here. Equal values may be shown once. Compounds without any hit were thinned out: in the full panel of roughly 83,000, 20% have a hit.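 96-well plates, one dose, 48 hours. Percent growth reported; active if below 10.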 Values without a mark were called inactive. Active and inactive are the calls of the source.", "data": [{"tested_on": "CAKI-1 renal", "assay": "NCI-60 one-dose screen, 48 h (100 = growth as untreated, 0 = no growth, -100 = all killed)", "conditions": "10 µM unless noted", "values": [{"smiles": "CCc1cccc2c3c(sc12)C(c1ccc(F)cc1)C(C#N)=C(/N=C/c1ccc(Cl)cc1)O3", "note": "(stereo not given)", "growth": "41.5%"}, {"smiles": "Cc1ccc2c(n1)C(=O)C(Cl)=C(Nc1ccc(C(=O)OC(C)(C)C)cc1)C2=O", "growth": "-34.8% [9.25 µM] (active)"}, {"smiles": "Clc1ccc2[nH]cc(-c3cncn3CCc3ccc4c(c3)OCO4)c2c1", "growth": "35.6%"}, {"smiles": "CCCCCCCCCC(=O)NC(C)(C)C(=O)N1CCC[C@H]1C(=O)N[C@@H](CC(C)C)C(=O)N[C@@](C)(CC)C(=O)N[C@@H](CCC(N)=O)C(=O)N[C@H](CCC(N)=O)C(=O)NC(C)(C)C(=O)NC(C)(C)C(=O)N[C@@H](CCC(N)=O)C(=O)N[C@H](CC(C)C)C(=O)N[C@H](CO)CC(C)C", "growth": "-67.5% (active) and 5.79% (active)"}, {"smiles": "C=C1CCc2nc(SCC(=O)O)ccc2N1", "growth": "97.3%"}, {"smiles": "CC[C@]12C=CCN3CC[C@@]4(c5ccc(OC)cc5N(C)[C@H]4[C@@](O)(C(=O)OC)[C@@H]1OC(=O)CCN1CCc4ccccc4C1)[C@@H]32", "growth": "80.3%"}, {"smiles": "CCOC(=O)c1cccnc1Nc1ccc(NC(=O)Nc2ccc(Cl)c(C(F)(F)F)c2)cc1", "growth": "22.6%"}, {"smiles": "Cc1ccc(S(=O)(=O)NCCCNc2nccc(-c3[nH]c(-c4ccccc4)nc3-c3ccc(F)c(O)c3)n2)cc1", "growth": "90.7%"}, {"smiles": "O=C(CSc1nnc(-c2ccc(Cl)cc2)n1-c1ccccc1)Nc1ccc(Cl)cc1", "growth": "50.9%"}, {"smiles": "Cc1ccc2c(n1)C(=O)C(Cl)=C(Nc1ccc(C(F)(F)F)cc1)C2=O", "growth": "44.4%"}, {"smiles": "CC(=O)C1=C(C)NC(NNc2ccccc2)=NC1c1ccc([N+](=O)[O-])cc1", "note": "(stereo not given)", "growth": "43.3%"}, {"smiles": "NC(N)=NS(=O)(=O)c1ccc(N=Nc2c(N)nn(-c3ccc([N+](=O)[O-])cc3[N+](=O)[O-])c2N)cc1", "growth": "90.5%"}, {"smiles": "NCCNC(=O)c1cccc(COc2ccccc2NC(=O)c2cc(Br)c(Br)[nH]2)c1", "growth": "90.1%"}, {"smiles": "COC(=O)CCCNCCCn1ccc2cc(NCc3cccc(-c4ccccc4)c3C)ccc21", "growth": "48.4%"}, {"smiles": "O=C(CCCCCCN1CC(=O)N2[C@@H](c3ccccc3Br)c3[nH]c4ccccc4c3C[C@H]2C1=O)NO", "growth": "42.2%"}, {"smiles": "CCCCOc1ccc(S(=O)(=O)N2CCN(c3nc(C)cc(N4CCOCC4)n3)CC2)cc1", "growth": "19.8%"}, {"smiles": "NS(=O)(=O)c1ccc(CCn2c(-c3ccc(C(=O)O)cc3)nc(-c3ccccc3)c2-c2ccccc2)cc1", "growth": "88.7%"}, {"smiles": "N#C/C(=N\\Nc1ccc(F)cc1)C(=O)Nc1cc(-c2ccccc2)nn1-c1ccccc1", "growth": "2.61% (active)"}, {"smiles": "Cn1c2nc3ccccc3c-2cc2ccccc21", "growth": "18.9%"}, {"smiles": "NS(=O)(=O)c1nnc(/N=C/c2c(O)[nH]c3ccccc23)s1", "growth": "86.5%"}, {"smiles": "NC(=O)c1c(NC(=O)c2ccc(C(F)(F)F)cc2)sc2c1CCC(=O)C2", "growth": "-24.3% (active)"}, {"smiles": "O=C(N/N=C\\c1ccc([N+](=O)[O-])cc1)c1ccc2nc(-c3ccc(Br)cc3)[nH]c2c1", "growth": "34.8%"}, {"smiles": "C#CCN(C)CCCOc1ccc(NC(=O)CCCCCCC(=O)NO)cc1Cl", "growth": "17.9%"}, {"smiles": "Fc1cc(F)cc(NNC(=S)c2ccccc2)c1", "growth": "56.2%"}, {"smiles": "Fc1ccc(-c2cn3c(-c4c[nH]c5ccc(Br)cc45)csc3n2)cc1", "growth": "38.3%"}, {"smiles": "CC[C@]12C=CCN3CC[C@]4(C(=C(C(=O)OC)C1)Nc1cc5c(cc14)[C@@H]1[C@H](O5)[C@@H](O)[C@@]4(CC)CC(C(=O)OC)=C5Nc6cc(O)ccc6[C@@]56CCN1C46)C32", "note": "(stereo not given in full)", "growth": "-7.67% (active)"}, {"smiles": "Cc1cc(C)cc(NC2=C(Cl)C(=O)c3nc(C)ccc3C2=O)c1", "growth": "89.6%"}, {"smiles": "COc1ccc2c(c1)c(-c1nn3cc(-c4ccncc4)nc3s1)cn2C", "growth": "50.6%"}, {"smiles": "COC(=O)N1CCN(CCNCc2ccc(NC(=O)c3ccc(C)c(C#Cc4cnc5cccnn45)c3)cc2C(F)(F)F)CC1", "growth": "20.2%"}, {"smiles": "CC(C)(O)c1cncc(-c2ccc3ncc(C#N)c(N4CCc5cc(F)c(Cl)cc54)c3c2)c1", "growth": "0.608% (active)"}, {"smiles": "O=C(/C=C/c1ccc(F)cc1)Nc1cccc2cccnc12", "growth": "91.4%"}, {"smiles": "C#CCN(C)CCCOc1ccc(NCc2ccc(C(=O)NO)cc2)cc1Cl", "growth": "8.63% (active)"}, {"smiles": "COCCOc1ccc2ncc(C#Cc3cncc(C(=O)Nc4ccc(CN5CCN(C)CC5)c(C(F)(F)F)c4)c3)n2n1", "growth": "1.32% (active)"}, {"smiles": "CC(C)NC(=O)c1cc(-c2ccc(NC(=O)Nc3ccc(F)cc3)cc2)nc2cccnc12", "growth": "95%"}, {"smiles": "O=C1c2ccccc2C23C(=C(c4cncnc4)c4ccccc42)CCCN13", "note": "(stereo not given)", "growth": "78.5%"}, {"smiles": "N#Cc1cccc(-c2cc(-c3ccc4c(c3)OCCO4)[nH]n2)c1", "growth": "35.8%"}, {"smiles": "CCC(=C(c1ccc(OCCN(C)C)cc1)c1ccc(OCCN(C)C)cc1)c1ccc(Cl)cc1", "growth": "-53.6% (active)"}, {"smiles": "COc1ccccc1/C=C1\\Oc2ccc(O)c(O)c2C1=O", "growth": "78.4%"}, {"smiles": "CN1CCN(c2ccc(Nc3nc(NCCCNS(=O)(=O)c4ccccc4)c4sccc4n3)cc2)CC1", "growth": "30.8%"}, {"smiles": "Nc1nc(=O)n([C@H]2C[C@H](O)[C@@H](CO)O2)cc1C=O", "growth": "82.1%"}]}]}
